Experimental data from paper PMC5540273 (PLoS ONE, 2017).

These molecules were tested on PIM3. Conditions: concentration: 1 μM,replicates: in singlicate; n = 1.
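Further: KINOMEscan kinase panel screen.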

Structure (SMILES) | %Inh [%]
CCCC(=O)Nc1n[nH]c2ncccc12 [SB-601436] | 0
O=C(NOCC1CC1)c1cc(Br)c(F)c(F)c1Nc1ccc(I)cc1Cl | 1
CS(=O)(=O)Nc1ccc(-c2ccnc3[nH]ccc23)cc1 [GSK993273] | 12
Cn1ccc2ncnc(Oc3ccc(NC(=O)Nc4cccc(C(F)(F)F)c4)c(Cl)c3)c21 | 15
CN1CCN(CCCNc2nccc(-c3c(-c4ccc(F)cc4)nn4cc(C(N)=O)ccc34)n2)CC1 [GW622475] | 8
O=C(Nc1cccc(C(F)(F)F)c1)c1cccc(Oc2ccc3nccn3n2)c1 | 0
COc1ccc(Nc2nccc(N3CCC(NC(=O)c4cccc(C#N)c4)C3)n2)cc1 (stereo not shown) [GSK1379730] | 0
Cc1ccc2c(-c3ccnc(Nc4ccc(C(F)(F)F)cc4)n3)cnn2n1 [GW819776] | 0
CN1CCN(CCNc2nc3cc(Oc4ccc(NC(=O)Nc5cc(C(F)(F)F)ccc5F)cc4)ccc3[nH]2)CC1.Cl.Cl [GW768504] | 0
Cc1n[nH]c2cc(Nc3ccnc(Nc4cccc(CN5CCOCC5)c4)n3)ccc12 [GW682569] | 0
CN(c1ccc2c(c1)nc(NCc1ccc(F)cc1)n2C)c1ccnc(Nc2ccc(CS(C)(=O)=O)cc2)n1.Cl [GW813244] | 15
CCOC(=O)N1CCC(n2cnc(-c3ccc(F)cc3)c2-c2ccnc(N)n2)CC1 [SB-219952] | 1
O=C(Nc1cccc(Oc2ccc3nccn3n2)c1)Nc1cccc(C(F)(F)F)c1 | 0
Cc1cccc(-c2nc(Nc3ccncc3)c3sccc3n2)n1 [GW869641] | 13
C[C@@H](Oc1cc(-n2cnc3ccc(-c4ccncc4)cc32)sc1C(N)=O)c1ccccc1Cl [GSK483724] | 23
CN(c1ccccc1CNc1nc(Nc2ccc3c(c2)CC(=O)N3)ncc1C(F)(F)F)S(C)(=O)=O | 0
C[C@@H]1CNc2c(sc3ccc4nc(-c5ccc(O)cc5)ccc4c23)C(=O)N1 | 72
Cn1ccc2ncnc(Oc3ccc(NC(=O)Nc4ccnc(C(F)(F)F)c4)c(Cl)c3)c21 | 0
CCn1c(-c2nonc2N)nc2cncc(Br)c21 [SB-738004] | 62

Structure (SMILES) | %Inh [%]
N#Cc1cccc(C(=O)NC2CCN(c3ccnc(Nc4ccc(F)cc4)n3)C2)c1 (stereo not shown) [GSK1379708] | 0
Cc1ccc(C(=O)Nc2ccc(Oc3ccc4nc(NC(=O)C5CC5)cn4c3)c(F)c2)c(=O)n1-c1ccccc1 | 0
CCNCC(Cc1ccccc1)NC(=O)c1cc(Br)c(-c2ccnc3[nH]ccc23)s1.Cl.Cl (stereo not shown) [GSK1383280] | 5
COc1cccc(C2=C(Nc3cccc(Cl)c3)C(=O)NC2=O)c1 [SB-341556] | 0
NC(=O)c1ccc(-c2cc3ncnc(SCC(=O)O)c3s2)cc1 | 22
Cc1ccc(CC(=O)N2CCc3cc(-c4cn(C)c5ncnc(N)c45)ccc32)cc1 [GSK2634758] | 0
Cl.Nc1n[nH]c2cc(-c3ccccn3)ccc12 [GSK2189892] | 0
CCn1c(-c2nonc2N)nc2cncc(CNC3CCNCC3)c21.Cl [SB-747651] | 80
NC(=O)Nc1sc(-c2ccc(F)cc2)cc1C(N)=O [GW789449] | 0
Cn1cc(-c2cccc3c(N)c(C(N)=O)nnc23)cn1 | 0
CN(c1cccc(CNc2nc(Nc3ccc4c(c3)CC(=O)N4)ncc2C(F)(F)F)c1)S(C)(=O)=O | 3
CC(=O)Nc1nc2cnc(Nc3cc(NC(=O)c4cccc(CC(C)(C)C#N)c4)ccc3C)nc2s1 | 22
c1ccc(Oc2ccc(Nc3ccnc4ccc(-c5ccccn5)cc34)cc2)cc1 [GW407034] | 0
Cc1ccc(Nc2ccnc(Nc3ccc4c(c3)CS(=O)(=O)C4)n2)cc1O.Cl [GW579362] | 5
CC(C)c1nc(-c2cccc(NS(=O)(=O)c3ccccc3)c2)c(-c2ccnc(Nc3ccc4c(c3)CN(C)CC4)n2)s1 [GSK1649598] | 18
O=C(NCC1CC1)c1ccc(-c2cc(C(=O)NC3CC3)ccc2F)cc1 [GW810445] | 0
CC(C)S(=O)(=O)N1CCN(Cc2ccc3c(c2)nc(NC(=O)c2ccsc2)n3C[C@H](O)c2ccccc2)CC1 [GW635815] | 7
Cc1ccn2nc(-c3ccc(F)cc3)c(-c3ccncc3)c2c1.Cl [GW457859] | 0
